# Assay results as given in the supplement of paper PMC8728848.
# The sample as a whole holds a higher share of the strongest signals than the screen did.
# Experiments:
# Test in all cases: glycan array binding signal (z-score within array); higher = stronger binding
# Conditions in all cases: glycan notation: IUPAC condensed, linker removed
# Gal(b1-3)Gal(b1-4)GlcNAc = test system: Gal(b1-3)Gal(b1-4)GlcNAc
# Outline: (§1)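 The binding signal is a Z-score computed within each array and averaged over linkers. Arrays of the same protein sequence at different concentrations or buffers were also averaged together. Data originate from 3228 arrays in the Consortium for Functional Glycomics database, kept only where the protein sequence was available.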
# Gal(a1-4)GlcNAc = test system: Gal(a1-4)GlcNAc
# Outline: as §1
# Gal(a1-4)Gal(b1-4)Glc = test system: Gal(a1-4)Gal(b1-4)Glc
# Outline: as §1
# Gal(b1-3)GalNAc(b1-3)Gal = test system: Gal(b1-3)GalNAc(b1-3)Gal
# Outline: as §1
# [1] = test system: Gal(b1-3)GalNAc(b1-4)Gal(b1-4)Glc
# Outline: as §1
# Gal(b1-3)GalNAc = test system: Gal(b1-3)GalNAc
# Outline: as §1
# [2] = test system: Gal(a1-3)Gal(b1-4)[Fuc(a1-3)]GlcNAc(b1-2)Man(a1-3)[Gal(a1-3)Gal(b1-4)[Fuc(a1-3)]GlcNAc(b1-2)Man(a1-6)]Man(b1-4)GlcNAc(b1-4)GlcNAc
# Outline: as §1
# [3] = test system: Gal(a1-3)Gal(b1-4)[Fuc(a1-3)]GlcNAc
# Outline: as §1
# Gal(a1-6)Glc = test system: Gal(a1-6)Glc
# Outline: as §1
# Gal(a1-3)Gal(b1-4)GlcNAc = test system: Gal(a1-3)Gal(b1-4)GlcNAc
# Outline: as §1
# [4] = test system: Gal(b1-3)GalNAc(a1-3)[Fuc(a1-2)]Gal(b1-4)GlcNAc
# Outline: as §1
# [5] = test system: Gal(b1-3)GalNAc(a1-3)[Fuc(a1-2)]Gal(b1-4)Glc
# Outline: as §1
# Gal(a1-3)Gal = test system: Gal(a1-3)Gal
# Outline: as §1
# Gal(a1-4)Gal(b1-4)GlcNAc = test system: Gal(a1-4)Gal(b1-4)GlcNAc
# Outline: as §1
# Gal(b1-2)Gal = test system: Gal(b1-2)Gal
# Outline: as §1
# [6] = test system: Gal(b1-3)GalNAc(b1-4)[Neu5Gc(a2-3)]Gal(b1-4)Glc
# Outline: as §1
# [7] = test system: Gal(a1-3)Gal(b1-4)GlcNAc(b1-3)GalNAc
# Outline: as §1
# [8] = test system: Gal(a1-3)[Gal(a1-4)]Gal(b1-4)GlcNAc
# Outline: as §1
# [9] = test system: Gal(b1-3)GalNAc(b1-3)Gal(a1-4)Gal(b1-4)Glc
# Outline: as §1
# [10] = test system: Gal(a1-3)Gal(b1-4)GlcNAc(b1-6)GalNAc
# Outline: as §1
substance,measurement,setting,value
"SiiE (Salmonella typhimurium), A0A0H3NVH0",glycan array binding signal (z-score),Gal(b1-3)Gal(b1-4)GlcNAc,-1.51
AgI/IIC123-GFP (Streptococcus mutans),glycan array binding signal (z-score),Gal(a1-4)GlcNAc,0.706
Epa22,glycan array binding signal (z-score),Gal(a1-4)Gal(b1-4)Glc,-0.375
same,glycan array binding signal (z-score),Gal(a1-4)GlcNAc,10.5
same,glycan array binding signal (z-score),Gal(b1-3)GalNAc(b1-3)Gal,2.8
same,glycan array binding signal (z-score),[1],2.6
same,glycan array binding signal (z-score),Gal(b1-3)GalNAc,1.46
AgI/II Vhelical-GFP (Streptococcus mutans),glycan array binding signal (z-score),[2],-0.151
same,glycan array binding signal (z-score),[3],-0.245
same,glycan array binding signal (z-score),Gal(a1-6)Glc,-0.194
same,glycan array binding signal (z-score),[1],-0.139
"SpGH101 (Streptococcus pneumoniae), Q8DR60",glycan array binding signal (z-score),Gal(a1-3)Gal(b1-4)GlcNAc,-0.162
same,glycan array binding signal (z-score),Gal(b1-3)Gal(b1-4)GlcNAc,-0.193
same,glycan array binding signal (z-score),[4],1.71
same,glycan array binding signal (z-score),[5],2.88
same,glycan array binding signal (z-score),Gal(b1-3)GalNAc,8.17
LcI (Legionella pneumophila),glycan array binding signal (z-score),Gal(a1-3)Gal,-0.38
same,glycan array binding signal (z-score),Gal(a1-4)Gal(b1-4)GlcNAc,-0.363
same,glycan array binding signal (z-score),Gal(b1-2)Gal,4.02
"MIC3-MAR1b (Eimeria tenella), B6VCV4",glycan array binding signal (z-score),[6],-0.47
"BambL (Burhholderia ambifaria), Q0B4G1",glycan array binding signal (z-score),[7],-0.314
same,glycan array binding signal (z-score),[8],-0.316
same,glycan array binding signal (z-score),Gal(b1-2)Gal,-0.304
same,glycan array binding signal (z-score),[5],-0.278
"GspB (Streptococcus gordonii), Q939N5",glycan array binding signal (z-score),[9],3.02
Actinohivin (Actinomycete K97),glycan array binding signal (z-score),Gal(a1-3)Gal(b1-4)GlcNAc,-0.163
same,glycan array binding signal (z-score),[2],0.092
same,glycan array binding signal (z-score),Gal(b1-3)Gal(b1-4)GlcNAc,-0.14
same,glycan array binding signal (z-score),[4],-0.176
"Wza (Escherichia coli), P0A930",glycan array binding signal (z-score),[10],3.84
same,glycan array binding signal (z-score),Gal(a1-6)Glc,3.12
same,glycan array binding signal (z-score),Gal(b1-3)Gal(b1-4)GlcNAc,3.02
